In PubChem BioAssay AID893 (National Center for Advancing Translational Sciences (NCATS), 2007):
Among all 75,000 compounds or so, about 5,700 (7.6%) were called active. About 7% were inconclusive and are not listed. Calls follow the shape of the dose curve; as a rule, active = well fitted inhibition curve with a large enough effect; inconclusive = small, poorly fitted or top-dose-only effect; inactive = no such curve, though single readings can be large or run the other way. Shown is part of a subset that was picked to be rich in actives.

The molecules below were run against 3-hydroxyacyl-CoA dehydrogenase type-2 (Homo sapiens) (UniProt Q99714) (assay: qHTS Assay for Inhibitors of HSD17B4, hydroxysteroid (17-beta) dehydrogenase 4). Conditions: recombinant HSD17B10, NADH fluorescence kinetic; series mostly up to 57.1 µM.
In short: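 Enzyme plus compound, 15 min room temperature; substrate mix added (NAD+ 1 mM, beta-hydroxybutyryl-CoA 90 uM final); plates read kinetically for NADH fluorescence. HADH2 was His-tagged, E. coli-derived, 20 nM.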
% is scaled to controls: 0 for no effect and ±100 for the full control effect; potency is read from the fitted curve at half-maximal effect.
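Also: the protocol describes HADH2 (HSD17B10) and not the HSD17B4 of the title; nearly all actives have a fitted effect of over 70% in size.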

Potency, active:
CCOC(=O)c1cc(-c2nnc(-c3cc(OC)c(OC)c(OC)c3)o2)c(C)nc1C 31.6 µM, CCOC(=O)N1CCN(C(=O)c2cc3c(ccc4ccccc43)oc2=O)CC1 31.6 µM, CN1CCc2c(sc3c2c(NCc2ccco2)nc2nnnn23)C1 31.6 µM, COc1ccc2c(CC(=O)Nc3nnc(C4CC4)s3)coc2c1 25.1 µM, Cc1cccn2c(=O)c3cc(C(=O)N4COCC4(C)C)n(C)c3nc12 7.94 µM, Cc1ccc(C)n1C(Cc1ccccc1)C(=O)O (configuration not stated) 10 µM, CC(C)OCCCNc1ncnc2c1[nH]c1ccc(F)cc12 25.1 µM, CCc1c(C)nc2cc(-c3cccs3)[nH]n2c1=O 31.6 µM, COc1ccc(C(=O)NCc2cn3ccccc3n2)cc1 31.6 µM, COc1ccc2[nH]c(=O)c(CN(CC3CCCO3)C(=O)Nc3ccccc3)cc2c1 (configuration not stated) 25.1 µM, CCOC(=O)N1CCN(C(=O)c2ccc3nc4cc(Cl)ccc4c(=O)n3c2)CC1 1 µM, Cc1cccc(OCc2nnc(SCc3nc4cc(C(F)(F)F)ccc4c(=O)[nH]3)o2)c1 31.6 µM, c1ccc(-c2oc3ncnc(N4CCOCC4)c3c2-c2ccccc2)cc1 10 µM, CN(C)CCCn1c(N)c(C#N)c2nc(C#N)c(C#N)nc21 25.1 µM, Cc1cc2nc3c(=O)[nH]c(=O)nc-3n(C[C@H](O)[C@H](O)[C@H](O)CO)c2cc1C 15.8 µM, COc1ncc2nc(-c3ccc(Cl)cc3)c(=O)n(-c3ccccc3)c2n1 25.1 µM, CCCCc1cc(=O)oc2cc(C)cc(OCc3nn[nH]n3)c12 31.6 µM, Cc1occc1C(=O)Nc1nnc(-c2ccncc2)s1 31.6 µM, O=C1NC(c2cc3c(cc2Cl)OCO3)Oc2ccccc21 (configuration not stated) 31.6 µM, C[C@H]1O[C@@H](CC(=O)O)Cc2c1c(O)c1c(O)cc(-c3cc(=O)c4c(=O)c5c(c(=O)c=4c3=O)C[C@H](CC(=O)O)O[C@@H]5C)c(O)c1c2O 3.98 µM, COCCNc1nc(-n2nc(C)cc2C)nc2sc3c(c12)CCCC3 25.1 µM

Potency, inactive:
CCn1c(COc2ccccc2)nnc1SCC(=O)Nc1ccc2c(c1)OCCO2, CCC(C)(C(=O)NC1CCCC1)N(C(=O)CNC(C)=O)c1ccc(C)cc1 (configuration not stated), Cc1ccc(CNC(=O)C2CCCN(S(C)(=O)=O)C2)cc1 (configuration not stated), CN1C(C)(C)CC(NC(=O)CCC(=O)NC2CC(C)(C)N(C)C(C)(C)C2)CC1(C)C, CCCCNC(=O)CSc1nnc(-c2ccco2)n1C, COc1ccccc1-c1nnc(SCC(=O)Nc2ccccc2)o1, COc1ccc(-c2cc(C(F)(F)F)n3nc(C(=O)N4CCOCC4)c(Cl)c3n2)cc1, O=c1ccc2cc(S(=O)(=O)N3CCN(c4ccccc4)CC3)ccc2o1, COc1ccc(Cl)cc1NC(=O)c1oc(C)nc1C, CCOC(=O)CSc1nnc(CNc2nc(-c3ccccc3)cs2)n1C, Cc1cccc(N2CCN(S(=O)(=O)c3ccc4c(c3)c(=O)n(C)c(=O)n4C)CC2C)c1 (configuration not stated), CCN(CC)S(=O)(=O)N1CCC(C(=O)NC(C)CCc2ccccc2)CC1 (configuration not stated), CCOC(=O)CNC(=O)CSc1nnc(-c2cccc(OC)c2)n1CC, C=CCSc1nc2c(c(=O)[nH]1)C(C(C)C)C(C#N)=C(N)O2 (configuration not stated), Cc1cnc(CNc2nc(-c3cccnc3)nc3ccccc23)cn1, COCCCN(C(=O)Cn1ncc2c(=O)oc3ccc(C)cc3c21)C(C)c1ccncc1 (configuration not stated), O=c1cc(CSc2ccc(Cl)cc2)nc(N2CCOCC2)[nH]1, OCCN1CCN(CC/C=C2\c3ccccc3Sc3ccc(C(F)(F)F)cc32)CC1, C=CC(=O)OCCOCCOCCOCCOC(=O)C=C, CCOC(=O)c1c(CN2CCOCC2)n(-c2ccccc2)c2ccc(O)cc12, COC(=O)[C@@]1(Cc2ccccc2)[C@H]2c3cc(C(=O)N4CCCC4)n(Cc4ccc(C)o4)c3C[C@H]2CN1C(=O)c1ccccc1, COc1ccc(NC(=O)Nc2cccc3cccnc23)cc1, COC(=O)c1ccc(C2NC(=O)NC(C)=C2C(=O)N(C)C)cc1 (configuration not stated), O=C(OCc1nnc(-c2ccccc2)o1)c1ccc2c(c1)C(=O)N(CCc1ccccc1)C2=O, O=C(Nc1nnc(CCc2ccccc2)s1)C1CCCO1 (configuration not stated), CC1(C)OC2CC(=O)OC[C@@]23C1CC(=O)[C@]1(C)C3CC[C@@]2(C)C(c3ccoc3)OC(=O)C3O[C@@]321 (some centres not stated), O=C(Nc1ccccc1)N[C@H]1C[C@H](C(=O)O)Nc2cc(Cl)cc(Cl)c21, COc1ccccc1CNc1ccnc(-c2c(C)noc2C)n1, O=C(c1ccco1)N1CCC[C@@]2(CCN(c3ccccc3)C2)C1, COc1ccc(OC)c([C@H](O)CNC(=O)CN)c1, COc1ccc(C)cc1-n1nnnc1SCC(=O)c1cc(C)n(Cc2ccco2)c1C, COC(=O)c1ccccc1NC(=O)c1ccccc1NS(C)(=O)=O, COc1ccc(C(=O)Nc2ccc3c(c2)OCO3)cc1OC, CCOC(=O)CSC1=C(C#N)C(c2sccc2C)CC(=O)N1 (configuration not stated), CNC(=O)c1ccc2nc(NC(C)=O)sc2c1, CC1(C)CC(=O)C=C(NCCCN2CCCC2=O)C1, COc1ccc(OCC(=O)N2CCOCC2)cc1, O=C(CCN1C(=O)c2ccccc2C1=O)NCCN1CCOCC1, C#CC(C)(C)NC(=O)CSc1nc2c(c(=O)n(C)c(=O)n2C)n1CCCC, COc1cccc(OCCOc2cccc(/C=N/n3cnnc3)c2)c1, CC(C)NC(=O)N1CC[C@@]2(CCCN(C(=O)c3ccco3)C2)C1, Cn1c(=O)n(C)c(=O)n(CC(=O)N2CCCCC2)c1=O, CCC(=O)N1CCN=C1SCc1ccc(F)cc1, COc1ccc(-n2c(SCC(=O)OC(C)C)nnc2-c2ccccn2)cc1, COC(=O)c1c(NC(=O)CSc2nncs2)sc2c1CCCCC2, O=c1c2[nH]c3ccc(Cl)cc3c2ncn1Cc1ccccn1, Cc1ncn(C23CC4CC(CC(O)(C4)C2)C3)n1, Cc1ccc2oc(=O)ccc2c1, Cc1cc(NC(=O)CSCc2nc(-c3cccc(Cl)c3)oc2C)no1, COc1ccc(C(=O)n2nc(-c3ccc(Cl)cc3)nc2N)cc1OC, O=C(Nc1ccccc1)Nc1ccccc1C(=O)NCc1ccco1, O=S(=O)(O)c1nc2ccccc2n1Cc1ccc(Cl)cc1, CCOC(=O)c1cnc(SCC(=O)NCc2ccco2)nc1N, COc1ccc(C(=O)Nc2nncs2)c(OC)c1, Cc1ccc(S(=O)(=O)N2C3C=CC(C3)C2C(=O)O)cc1 (configuration not stated), CCC1=C(OC(=O)N(CC)CC)N2C(=O)OC(=NCC3CC3)[C@]2(C)[C@H]2C1=CC[C@H]1C(=O)N(CC(=O)OC)C(=O)[C@H]12, CC(=O)N(CN1C(=O)C2CC=CCC2C1=O)c1cccc(Cl)c1 (configuration not stated), Cc1nc2cc(S(=O)(=O)C(F)(F)F)ccc2s1, COC(=O)c1ccc(NC(=O)CSc2nnc(-c3ccncc3)n2C)cc1, COc1cc(-c2nc(-c3ccncc3)no2)cc(OC)c1OC, Cc1cc(C(=O)O)ccc1[N+](=O)[O-], O=C1CN(C(=O)COC(=O)C2CC(=O)N(Cc3ccco3)C2)c2ccccc2N1 (configuration not stated), CC(C)C(N)C(=O)OCCOCn1cnc2c(=O)[nH]c(N)nc21 (configuration not stated), Cc1ccc(C)c(S(=O)(=O)n2cnc3ccccc32)c1, O=C(CCN1C(=O)c2ccncc2C1=O)Nc1ccc2c(c1)OCCO2, N#CCCN1CCN(S(=O)(=O)c2ccc(S(=O)(=O)NC3CCCCC3)cc2)CC1, Cc1nnc(SCC(=O)Nn2cnnc2)s1, COc1ccccc1Cn1c(=S)[nH]c2cc(C(=O)N3CCN(C)CC3)ccc2c1=O, CCOc1cc2[nH]c(=S)n(CCCN3CCCC3=O)c(=O)c2cc1OCC, O=C(C(Cc1ccccc1)n1cccc1)N1CCN(C2CCCCC2)CC1 (configuration not stated), O=c1oc2cc(O)ccc2cc1-c1ccc(F)cc1, Cn1c(CNC(=O)C(C)(C)C)nc2ccccc21, CN1CCN(S(=O)(=O)c2ccc(NC(=O)C3CCCO3)cc2)CC1 (configuration not stated), CC1CC[C@@]23CCC4(C)[C@@]5(C)CCC6C(C)(C)C(O)CC[C@@]6(C)C5C=C[C@@]4(OC2=O)C3C1C (some centres not stated), Oc1cc(O)c2c(c1)OC(c1ccc(O)c(O)c1)C(O)C2 (configuration not stated), CC(C)CO, COc1ccc(N(CC(=O)NC(C)(C)C)C(=O)c2ccco2)cc1, COc1ccc(N(CC(=O)NC2CCCCCCC2)S(=O)(=O)c2c(C)nn(C)c2C)cc1, O=S(=O)(c1ccccc1)N1CCC2(CC1)CN(Cc1nccs1)C2, Cc1cc(NC(=O)CN2CCC(O)(c3cccc(F)c3)CC2)no1, Cc1nn2c3cc(N4CCOCC4)ccc3nc2c2ccccc12, C[C@@H](Nc1nc(-c2ccccc2)nc2c1oc1ccccc12)C(=O)O, COc1cc(C(O)c2nc3ccccc3n2C)cc(OC)c1OC (configuration not stated), COc1ccc(-n2c(C)nc3c(cnn3-c3ccccc3)c2=O)cc1, COCc1nc2ccccc2n1Cc1ccccc1Br

Activity change, negative = inhibition, inactive:
O=C(O)c1cccc(S(=O)(=O)NCCO)c1 10% [at 11.4 µM], CO[C@H]1COC(=O)[C@@H](C)NC(=O)C/C=C\[C@@H](C)[C@H](OC)COC(=O)C/C=C\[C@@H]1C -0.943% [at 11.4 µM], O=C1NC(=O)[C@@](Cc2ccccc2)(c2cccnc2)N1 -1.35% [at 11.4 µM], COc1ccc(/C=C/NC(=O)c2ccc(OC)cc2)cc1 7.09% [at 11.4 µM], Cc1cc(C)c2nc3c(c([C@H](O)[C@@H]4CCCCN4)c2c1)CC/C3=C/c1ccc(Cl)cc1 9.81% [at 11.4 µM], CO/N=C\[C@@H](C)[C@H](OCc1ccccc1)C(C)C -1.19% [at 11.4 µM]
